PLC-gamma1 inh – PLC-gamma1 enzyme inhibitors, primary screen, biochemical, fluorescence, purified enzyme; 1-phosphatidylinositol 4,5-bisphosphate phosphodiesterase gamma-1 (Homo sapiens), P19174; fluorogenic substrate; inhibition, % at 12.2 µM; hit rate 0.84% among 370,000; in the data active = inhibition above about 9.5%
proKLK7 act – proKLK7 zymogen activators, primary screen, biochemical, fluorescence intensity | hit rate 0.9% among 370,000 | purified proKLK7, EDANS-DABCYL substrate fluorescence; 100% is mature enzyme control, 0% vehicle | activation, % at 7 µM;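 active = activation above the mean of all tested compounds plus 3 SD, computed per campaign excluding outliers beyond control limits, cut at about 13% in these data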
Target sequence (P49862 whole entry, looked up): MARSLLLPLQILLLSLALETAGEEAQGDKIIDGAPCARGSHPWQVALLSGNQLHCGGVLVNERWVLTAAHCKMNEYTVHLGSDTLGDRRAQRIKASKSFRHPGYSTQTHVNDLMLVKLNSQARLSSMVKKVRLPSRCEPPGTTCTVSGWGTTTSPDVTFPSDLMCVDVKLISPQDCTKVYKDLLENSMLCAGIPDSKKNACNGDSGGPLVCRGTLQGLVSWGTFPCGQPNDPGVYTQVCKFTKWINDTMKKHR
ADAM17 inh – ADAM17 inhibitors, primary screen, biochemical, QFRET; Disintegrin and metalloproteinase domain-containing protein 17 (Homo sapiens), P78536; recombinant ADAM17, EDANS/DABCYL FRET peptide cleavage; inhibition, % at 6.95 µM; hit rate 0.83% among 370,000; AID 720648, 2013;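 active = inhibition above the mean of compounds lying between control limits plus 3 SD, set per campaign, cut at about 8.5% in these data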;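 also: 0% = DMSO-only wells as the low control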
PLC-beta3 inh – human PLC-beta3 inhibitors, primary screen, biochemical, fluorescence. 1-phosphatidylinositol 4,5-bisphosphate phosphodiesterase beta-3 (Homo sapiens), Q01970. Purified PLC-beta3, fluorogenic substrate. inhibition, % at 12.2 µM. hit rate 0.18% among 370,000. AID 720704, 2013; in the data active = inhibition above about 11%;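 also: 0% = median of compound wells on plate and 100% = full blocker control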
ADAM10 inh – human ADAM10 inhibitors, primary screen, biochemical, QFRET, HTS; Disintegrin and metalloproteinase domain-containing protein 10 (Homo sapiens), O14672; recombinant ADAM10, EDANS/DABCYL FRET peptide cleavage, 3 h; inhibition, % at 7 µM; hit rate 0.62% among 370,000;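 active = inhibition above a per-campaign cutoff equal to the mean of compounds falling between control-based bounds plus 3 SD, cut at about 20% in these data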;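 also: 0% = DMSO wells while the 100% control is not disclosed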
sPLA2-III inh – human group III sPLA2 inhibitors, primary screen, biochemical, QFRET, BODIPY PC-A2 liposome substrate; QFRET BODIPY PC-A2 liposome hydrolysis, fluorescence; inhibition, % at 12.2 µM; hit rate 0.56% among 370,000; AID 743126, 2013;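 active = inhibition above mean plus 3 SD of compounds lying within the high and low control bounds, cut at about 19% in these data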;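 also: 0% = median of test compound wells and 100% = no enzyme DMSO wells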
KLK7 act conf – proKLK7 zymogen activators, confirmation, biochemical, fluorescence intensity, triplicate; shares compounds with proKLK7 act; purified proKLK7, EDANS-DABCYL substrate fluorescence; scaled: vehicle 0, mature enzyme 100; activation, % at 7 µM; hit rate 68% among 3,200;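 active = activation, as change over the incubation, above the mean of all tested compounds plus 3 SD, cut at about 13% in these data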
EDANS interfere – EDANS-DABCYL substrate optical interference, artefact control for kallikrein-7 zymogen activator project, biochemical, fluorescence intensity, high throughput | activation, % at 7 µM | hit rate 80% among 3,200 | no enzyme, 4 h; solvent 0%, active enzyme control 100% | shares compounds with proKLK7 act;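 active = activation above the all-compound mean plus 3 SD, ignoring values outside control-based bounds, cut at about 4.8% in these data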;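 also: value is the 4 h activation minus the activation read at time zero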
K7 EDANS ctr – optically interferes with EDANS-DABCYL fluorescence, kallikrein-7 activator counter-screen; shares compounds with proKLK7 act; EC50, µM; AID 720493; hit rate 20% among 250; EDANS-DABCYL peptide fluorescence interference, no enzyme;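 active = compounds that raise the fluorescence signal in this interference counterscreen, with EC50 at or below 10 µM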;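 also: intact quenched peptide substrate alone read at 355 nm excitation and 520 nm emission; signal is fluorescence gain from T0 to T4 after four hours at room temperature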
* = called active by the depositor; i = inactive; nt = no result shown. Shown are actives, neighbours in structure and some others; about 3.4% of the full set was active somewhere.

SMILES | PLC-gamma1 inh | proKLK7 act | ADAM17 inh | PLC-beta3 inh | ADAM10 inh | sPLA2-III inh | KLK7 act conf | EDANS interfere | others
Cc1ccc(OCCN2CCNCC2)c([N+](=O)[O-])c1 | 6 | 0 | 1 | 3 | 3 | -5 | nt | nt
COc1ccc(-c2cc(C(=O)OCC(=O)N3CCOCC3)c3ccccc3n2)cc1 | i | 59* | -94 | i | -263 | -6 | 144* | 141*
Cc1ccccc1C(=O)N[C@H](C(=O)N1CCC[C@H]1C(=O)NCCc1ccccc1Cl)c1ccccc1 | -1 | 1 | -5 | 1 | -7 | -8 | nt | nt
COc1ccccc1N1C(=O)c2ccccc2NC1c1cc(OC)c(OC)c(OC)c1 (stereo not given) | -448 | 23* | -393 | i | i | -2 | 14* | 15*
CCCc1cc(=O)oc2c(CN3CCCC3)c(O)c(Cl)cc12 | i | 70* | i | i | i | 1 | 64* | 77*
COc1ccccc1N1C(=O)C2C(C(=O)c3ccccc3)=NN(c3ccc(Br)cc3)C2C1=O (stereo not given) | -67 | 18* | -3 | -105 | 1 | 0 | -226 | -164
Cc1ccc(-c2nnn3c2nc(NCCc2ccc(S(N)(=O)=O)cc2)c2ccccc23)cc1 | -59 | -2 | -3 | -81 | -9 | 0 | nt | nt
O=C(/C=C/c1ccc([N+](=O)[O-])cc1)c1cccs1 | 7 | -1 | -2 | -6 | 13 | 1 | nt | nt
C=C(C)Cn1c2ccc(NC(=O)NCC)cc2c(=O)n1C | i | 39* | i | i | i | 6 | 53* | 58*
CCC(=O)N1CCc2cc(Br)c(S(=O)(=O)N3CCC(C(=O)NC(C)(C)C)CC3)cc21 | -3 | 0 | -1 | 2 | -7 | 3 | nt | nt
COc1cccc(CN2C(=O)c3cccc(N)c3C2=O)c1 | i | 15* | -101 | i | -304 | -4 | 76* | 79*
Cc1ccc(C(=O)/C=C/Nc2ccc(S(=O)(=O)Nc3cc(C)nc(C)n3)cc2)cc1 | -67 | 30* | -6 | -105 | -41 | -26 | 148* | 119*
CN1CCCCC(NC(=O)c2cccs2)C1=O (stereo not given) | -1 | 0 | -2 | 2 | -6 | 4 | nt | nt
COc1cc2ccccc2nn1 | -353 | 23* | -54 | -377 | -127 | -2 | 33* | 39*
CCOc1cc(C2C(C(=O)N3CCCCC3)=C(C)NC3=C2C(=O)CCC3)cc(Br)c1O (stereo not given) | -119 | 15* | -50 | -181 | -151 | 8 | 8 | 15*
C=CCn1c(=N)c(C#N)cc2c(=O)n3ccccc3nc21 | -132 | 11 | -237 | -166 | i | 2 | nt | nt
CN1/C(=C\C(=O)Nc2ccc(Br)cc2)C(C)(C)c2ccccc21 | -5 | 0 | 7 | -4 | -4 | 15 | nt | nt
CCC1CCCN1Cn1cnc2c([nH]c3ccc(OC)cc32)c1=O (stereo not given) | -174 | 27* | -179 | -223 | i | 2 | 12 | 11*
COc1ccc2cc(C(=O)C3CCCN(C(=O)c4cccnc4)C3)ccc2c1 (stereo not given) | -496 | 22* | i | i | i | -6 | 57* | 47* | K7 EDANS ctr=>70
COC(=O)C1CCCN(C(=O)C2CCN(S(=O)(=O)c3cccc4cccnc34)CC2)C1 (stereo not given) | 1 | 0 | -1 | 2 | -4 | 1 | nt | nt
CCOC(=O)c1cc2c(=O)n3ccccc3nc2n(CCCOC)c1=NC(=O)c1ccncc1 | -286 | 18* | i | -378 | i | 3 | 4 | 4
COc1ccc(-c2cc(C(=O)NCC3CCCO3)c3cc(C)ccc3n2)cc1 (stereo not given) | i | 25* | -227 | i | i | -1 | -40 | -36
COc1ccc(N=c2oc3cc(O)ccc3cc2C(=O)NCC2CCCO2)cc1 (stereo not given) | -371 | 16* | i | -468 | i | -12 | 8 | 11*
Cc1c(O)ccc2c(CN3CCOCC3)cc(=O)oc12 | i | 41* | i | i | i | 3 | 65* | 67*
COc1ccc(C2C3=C(CCCC3=O)Nc3nc(C(F)(F)F)nn32)cc1OC (stereo not given) | -8 | 15* | -21 | -8 | -44 | -7 | 43* | 58*
SMILES | PLC-gamma1 inh | proKLK7 act | ADAM17 inh | PLC-beta3 inh | ADAM10 inh | sPLA2-III inh | KLK7 act conf | EDANS interfere | others
CCOC(=O)c1cc2c(=O)n3ccccc3nc2n(Cc2ccco2)c1=NC(=O)c1cccc(OC)c1 | i | 29* | i | i | i | -1 | 42* | 53*
CCOC(=O)c1[nH]c2cc3c(cc2c1NC(=O)CN1CCN(CCO)CC1)OCO3 | i | 49* | i | i | i | 13 | 26* | 29*
CCCCn1c(N)c(N(CC(C)C)C(=O)COC(=O)c2ccccc2NCCO)c(=O)[nH]c1=O | i | 22* | i | i | i | 4 | 21* | 27*
COc1cc(/C=C2/C(=N)N3OC(C)=CC3=NC2=O)ccc1OC(=O)c1ccco1 | -2 | 1 | -4 | -6 | -25 | -29 | nt | nt
Cc1c(C2(O)CCCCC2)[nH]c2cnccc12 | -338 | 77* | -300 | -486 | i | -16 | 24* | 14* | K7 EDANS ctr=>70
Cc1coc2c1c(C)cc1oc(=O)c(CC(=O)NCCCN3CCCC3=O)c(C)c12 | i | 23* | -413 | i | i | 4 | 4 | 2
CN(C)C(=O)c1cccc(-c2cnc3cccnn23)c1 | i | 45* | i | i | i | 4 | 59* | 59*
COC(=O)c1ccc(-n2c(C)cc(C(=O)COC(=O)CC3Sc4ccccc4NC3=O)c2C)cc1 (stereo not given) | -3 | -1 | 6 | -8 | 7 | -22 | nt | nt
COc1cc(OC)c(-c2nnc(-c3ccc(OC)c(OC)c3OC)o2)cc1OC | i | 13* | -167 | i | -404 | 5 | -34 | -33
COc1ccc2nc(C)cc(C(=O)O)c2c1 | -136 | 5 | -170 | -160 | i | 0 | nt | nt
O=C(CCCCCn1c(=S)[nH]c2ccc(N3CCOCC3)cc2c1=O)NCc1cccc(Cl)c1 | -99 | 17* | -13 | -135 | -22 | 5 | -32 | -38
